# Active and inactive are the calls of the source.
# Legend:
# [1] = optical density shifts of acrAB sulA E. coli – strain DRC41, OD650, 48 h, E. coli filamentation inducer project, primary screen (AID 1152); conditions: higher = more signal, called active from +8 up or from −8 down;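 note: E. coli MC1000 strain DRC41 lacking acrAB efflux pump and sulA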
# [2] = probe aLefty1 binding on compound microarray – biochemical, small-molecule microarray, 635/667 nm fluorescence, primary screen (AID 1153); conditions: higher = more signal;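 note: score merges spot fluorescence with signal-to-noise ratio from the scanned slide images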
# [3] = plasmodial surface anion channel blockers, osmotic lysis – cell-based, P. falciparum Indochina, OD700, 1 h, primary screen (AID 1154); conditions: P. falciparum Indochina infected RBC osmotic lysis, higher = more signal, called active from +8 up or from −8 down
# [4] = plasmodial surface anion channel blockers, osmotic lysis – cell-based, P. falciparum Indochina, OD700, 2 h, primary screen (AID 1155);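 note: lysis reports solute entry through the parasite surface anion channel PSAC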; conditions: P. falciparum Indochina infected erythrocytes, higher = more signal, called active from +8 up or from −8 down
# [5] = changes in parasitized red cell lysis, either direction – P. falciparum Indochina, OD700, 3 h, PSAC antagonist project, primary screen (AID 1156); conditions: P. falciparum-infected erythrocytes, osmotic lysis, higher = more signal, called active from +8 up or from −8 down
# [6] = plasmodial surface anion channel blockers, osmotic lysis – cell-based, P. falciparum Indochina, OD700, 18 h, primary screen (AID 1157); conditions: P. falciparum Indochina infected erythrocytes, osmotic lysis OD700, 18 h; higher = more signal, called active from +8 up or from −8 down
# [7] = S6 kinase pathway phospho-S6 level changes – cell-based, A549, cytoblot, luminescence, serum-stimulated, primary screen (AID 1158); conditions: 5 h, higher = more signal;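 note: serum-stimulated A549 lung adenocarcinoma cells; signal is phosphorylated S6 detected by cytoblot immunostaining with HRP secondary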
# [8] = biological target: NADPH oxidase 2 (Homo sapiens) (UniProt P04839); test: compounds shifting NOX2 Amplex Red fluorescence – cell-based, HEK293-NOX2, PMA-stimulated, NOX inhibitor project, primary screen (AID 1159); conditions: 45 min, higher = more signal, called active from +8 up or from −8 down; note: test concentration not given here
# [9] = biological target: NADPH oxidase 4 (Homo sapiens) (UniProt Q9NPH5); test: compounds shifting NOX4 Amplex Red fluorescence – cell-based, HEK293-NOX4, tetracycline-induced, NOX inhibitor project, primary screen (AID 1160); conditions: HEK293-NOX4, Amplex Red H2O2 fluorescence, 45 min; higher = more signal, called active from +8 up or from −8 down
# [10] = biological target: NADPH oxidase 5 (Homo sapiens) (UniProt Q96PH1); test: compounds shifting NOX5 Amplex Red fluorescence – cell-based, HEK293-NOX5, NOX inhibitor project, primary screen (AID 1161); conditions: HEK293-NOX5, ionomycin, 45 min, higher = more signal
# [11] = compound effects on lung adenocarcinoma cell viability – A549, calcein-AM fluorescence, 48 h, basal, profiling panel (AID 1162); conditions: higher = more signal; note: test concentration not given here
# [12] = compound effects on differentiated 3T3-L1 adipocyte viability – cell-based, 3T3-L1 adipocytes, calcein-AM fluorescence, 48 h, basal, profiling panel (AID 1163); conditions: 3T3-L1 adipocytes viability, higher = more signal; note: test concentration not given here
# [13] = compound effects on hepatocellular carcinoma cell viability – HepG2, calcein-AM fluorescence, 48 h, basal, profiling panel (AID 1164); conditions: higher = more signal; note: test concentration not given here
# [14] = compound effects on multiple myeloma cell viability – MM1S, calcein-AM fluorescence, 48 h, basal, profiling panel (AID 1165); conditions: higher = more signal; note: test concentration not given here
# [15] = calcein-AM signal in unstimulated myeloma cells – cell-based, calcein-AM fluorescence, 48 h, PK04 Diversity Set, profiling panel (AID 1166); conditions: RPMI8226 myeloma viability, higher = more signal;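 note: cells grown under basal conditions without added stimulus; test concentration not given here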
# [16] = JC-1 mitochondrial signal, unstimulated HepG2 cells – cell-based, JC-1 fluorescence, 24 h, 100 nL compound, profiling panel (AID 1167); conditions: HepG2 mitochondrial potential, higher = more signal; note: test concentration not given here
# [17] = JC-1 mitochondrial signal, unstimulated adipocytes – cell-based, JC-1 fluorescence, 3T3-L1 adipocytes, 24 h, 100 nL compound, profiling panel (AID 1168); conditions: JC-1 mitochondrial fluorescence, higher = more signal, called active from +8 up or from −8 down; note: test concentration not given here
# [18] = JC-1 mitochondrial signal, unstimulated myeloma cells – cell-based, JC-1 fluorescence, RPMI8226, 24 h, 100 nL compound, profiling panel (AID 1169); conditions: JC-1 mitochondrial potential fluorescence, higher = more signal; note: test concentration not given here
# [19] = JC-1 mitochondrial signal, unstimulated MM1S myeloma – cell-based, JC-1 fluorescence, 24 h, 100 nL compound, profiling panel (AID 1170); conditions: MM1S mitochondrial potential, higher = more signal; note: test concentration not given here
# [20] = resazurin metabolic signal in A549 cells – cell-based, resazurin fluorescence, 24 h, PK04 Diversity Set, profiling panel (AID 1171); conditions: A549 viability, higher = more signal, called active from +8 up or from −8 down; note: test concentration not given here
# Chain of NADPH oxidase 2 (Homo sapiens) (P04839 whole entry, looked up): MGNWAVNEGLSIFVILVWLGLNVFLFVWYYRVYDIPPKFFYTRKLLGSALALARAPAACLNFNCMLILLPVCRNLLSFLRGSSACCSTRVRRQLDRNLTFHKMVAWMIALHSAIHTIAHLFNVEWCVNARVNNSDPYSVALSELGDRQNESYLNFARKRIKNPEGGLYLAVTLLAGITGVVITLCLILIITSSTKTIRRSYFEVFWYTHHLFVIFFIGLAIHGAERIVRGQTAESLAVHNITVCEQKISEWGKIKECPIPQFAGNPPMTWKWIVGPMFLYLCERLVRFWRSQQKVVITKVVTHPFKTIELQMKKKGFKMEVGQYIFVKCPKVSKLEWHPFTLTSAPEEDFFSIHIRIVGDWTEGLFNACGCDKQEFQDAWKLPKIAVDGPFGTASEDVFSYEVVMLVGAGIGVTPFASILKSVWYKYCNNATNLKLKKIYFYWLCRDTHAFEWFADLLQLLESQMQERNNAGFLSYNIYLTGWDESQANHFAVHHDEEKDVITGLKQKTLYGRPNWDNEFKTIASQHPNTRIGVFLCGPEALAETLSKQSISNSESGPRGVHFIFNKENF
# Chain of NADPH oxidase 5 (Homo sapiens) (Q96PH1 whole entry, looked up): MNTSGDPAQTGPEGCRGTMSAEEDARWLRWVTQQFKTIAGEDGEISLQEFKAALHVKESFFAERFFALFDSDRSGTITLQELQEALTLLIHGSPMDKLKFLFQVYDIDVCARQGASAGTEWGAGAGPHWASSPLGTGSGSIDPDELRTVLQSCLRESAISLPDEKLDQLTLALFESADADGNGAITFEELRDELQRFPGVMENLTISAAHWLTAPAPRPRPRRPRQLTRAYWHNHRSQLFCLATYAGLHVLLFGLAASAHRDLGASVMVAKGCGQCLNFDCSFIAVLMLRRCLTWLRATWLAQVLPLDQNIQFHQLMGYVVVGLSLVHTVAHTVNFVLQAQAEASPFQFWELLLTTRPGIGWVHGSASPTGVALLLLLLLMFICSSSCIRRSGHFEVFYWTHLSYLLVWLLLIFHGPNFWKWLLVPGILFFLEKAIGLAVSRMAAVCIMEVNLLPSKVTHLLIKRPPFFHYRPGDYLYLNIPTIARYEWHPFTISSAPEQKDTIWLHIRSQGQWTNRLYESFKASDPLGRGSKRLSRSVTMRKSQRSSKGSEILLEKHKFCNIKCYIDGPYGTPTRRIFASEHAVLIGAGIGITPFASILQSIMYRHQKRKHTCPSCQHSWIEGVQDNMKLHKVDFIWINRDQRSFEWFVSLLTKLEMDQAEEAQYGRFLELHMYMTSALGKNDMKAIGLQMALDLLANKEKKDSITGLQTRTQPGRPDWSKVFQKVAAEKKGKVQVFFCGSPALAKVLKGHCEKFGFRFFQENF
# Chain of NADPH oxidase 4 (Homo sapiens) (Q9NPH5 whole entry, looked up): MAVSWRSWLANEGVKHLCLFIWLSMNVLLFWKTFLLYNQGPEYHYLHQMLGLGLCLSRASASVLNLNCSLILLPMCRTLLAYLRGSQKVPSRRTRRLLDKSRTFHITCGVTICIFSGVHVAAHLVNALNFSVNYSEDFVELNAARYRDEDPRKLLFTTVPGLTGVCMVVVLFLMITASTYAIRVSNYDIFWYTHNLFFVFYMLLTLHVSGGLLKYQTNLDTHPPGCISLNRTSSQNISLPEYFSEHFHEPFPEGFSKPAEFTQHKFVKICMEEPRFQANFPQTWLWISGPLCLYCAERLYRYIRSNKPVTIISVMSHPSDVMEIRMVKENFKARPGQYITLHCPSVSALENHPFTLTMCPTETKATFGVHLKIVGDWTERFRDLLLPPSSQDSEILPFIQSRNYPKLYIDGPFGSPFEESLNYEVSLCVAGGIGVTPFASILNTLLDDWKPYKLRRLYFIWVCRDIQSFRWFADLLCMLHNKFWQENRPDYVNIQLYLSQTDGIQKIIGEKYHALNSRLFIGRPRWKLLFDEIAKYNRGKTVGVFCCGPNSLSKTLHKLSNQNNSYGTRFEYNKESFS
Compound,z-score [1],composite z-score [2],z-score [3],z-score [4],z-score [5],z-score [6],z-score [7],z-score [8],z-score [9],z-score [10],z-score [11],z-score [12],z-score [13],z-score [14],z-score [15],z-score [16],z-score [17],z-score [18],z-score [19],z-score [20]
COC(=O)[C@@]1(Cc2ccccc2N=[N+]=[N-])COC(c2ccc(OCCCO)cc2)=N1,-1.01 (inactive),0.933,24.3 (active),8.54 (active),3.35 (inactive),1.03 (inactive),-0.317,-1.38 (inactive),-0.156 (inactive),-1.63,-0.851,-1.01,-0.388,-3.53,-2.82,-0.472,-0.605 (inactive),-0.125,-0.0849,0.468 (inactive)
O=c1cccc(CCc2ccccc2)o1,-1.21 (inactive),-0.15,1.83 (inactive),0.584 (inactive),-0.13 (inactive),0.339 (inactive),-0.467,0.378 (inactive),0.12 (inactive),-0.339,-0.0082,-0.519,0.926,-0.441,-0.709,-0.903,-0.352 (inactive),-0.976,0.226,-0.574 (inactive)
C#CCN(C(/C=C/c1ccccc1)CO)C(C(=O)O)c1ccccc1 (stereo not given),1.86 (inactive),-0.319,0.175 (inactive),-1.57 (inactive),-0.168 (inactive),-2.09 (inactive),1.81,-0.269 (inactive),-0.46 (inactive),-0.191,-0.341,1.45,-0.996,-0.659,-1.23,0.277,1.08 (inactive),-0.782,0.0117,-0.668 (inactive)
CCCNC(=O)[C@@]1(c2ccc([N+](=O)[O-])cc2)CC(=O)N(CC23CC4CC(CC(C4)C2)C3)[C@@H]1c1ccc(CO)cc1,-0.0948 (inactive),-0.409,5.64 (inactive),0.903 (inactive),2.2 (inactive),0.625 (inactive),-0.154,0.328 (inactive),-1.85 (inactive),-0.569,-1.05,-0.35,-1.67,-3.54,-3.38,-0.99,-0.141 (inactive),-0.769,-1.05,-2.9 (inactive)
C=CC[C@@]1(C(=O)O)N=C(c2ccc(OCCCO)cc2)O[C@@H]1c1ccccc1N=[N+]=[N-],0.232 (inactive),0.546,33.9 (active),32.2 (active),2.2 (inactive),8.02 (active),-0.567,-0.973 (inactive),1.14 (inactive),0.518,0.179,-0.76,0.47,-0.756,-0.577,-1.95,-0.366 (inactive),-0.919,-0.947,-0.514 (inactive)
CC(C)(C)OC(=O)CC[C@@]1(C(=O)O)N=C(c2ccc(OCCCO)cc2)O[C@@H]1c1ccccc1N=[N+]=[N-],0.592 (inactive),0.266,31.5 (active),28.4 (active),1.79 (inactive),7.51 (inactive),-0.342,-0.0442 (inactive),1.69 (inactive),0.907,0.188,-0.364,0.218,-0.0694,-0.385,-2.88,-1.08 (inactive),-0.759,-1.12,0.0421 (inactive)
COC(=O)C1=CC(CCCO)=CC(C2CC2)N(Cc2sc3ccccc3c2Cl)C=C1C(=O)OC (stereo not given),-0.899 (inactive),0.335,10.6 (active),2.09 (inactive),0.901 (inactive),1.23 (inactive),-0.18,-0.986 (inactive),-1.76 (inactive),0.19,-0.637,0.326,-0.514,-2.99,-4.06,0.00468,0.235 (inactive),-0.915,0.00801,0.0509 (inactive)
COc1ccc(C(O)C2C=CC3C(=O)NC(=O)C3N2Nc2ccccn2)cc1OCc1ccccc1 (stereo not given),-0.325 (inactive),-0.106,1.68 (inactive),0.396 (inactive),0.479 (inactive),1.04 (inactive),-0.432,-1.49 (inactive),-3.05 (inactive),-2.03,-1.11,0.119,0.222,-0.042,-1.22,-1,-0.479 (inactive),-0.879,0.607,-0.404 (inactive)
